This note sets out measurements from PubChem BioAssay (NCATS).

Assay [1] can be described thus: Quantitative High-Throughput drug screen in 47 multiple myeloma cell lines against the NCATS MIPE library collection: KMS12PE_JCRB cell viability assay (AID 1918972). Also: nearly all actives have a fitted effect of over 30% in size. In a few lines:
(§1)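 qHTS of the MIPE 4.0 collection: 500 myeloma cells/well, 48 h drug exposure at 37C in 5% CO2, then CellTiter-Glo for 5 min at room temperature before luminescence reading.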

Assay [2] is described as follows: Quantitative High-Throughput drug screen in 47 multiple myeloma cell lines against the NCATS MIPE library collection: KMS26_JCRB cell viability assay (AID 1918975). Also: nearly all actives have a fitted effect of over 45% in size. In a few lines: as §1
A short description of assay [3]: Quantitative High-Throughput drug screen in 47 multiple myeloma cell lines against the NCATS MIPE library collection: MMM1_PLB cell viability assay (AID 1918976). Also: nearly all actives have a fitted effect of over 35% in size. In a few lines: (§2)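 Viability after 48 h drug exposure was measured as ATP-dependent luminescence. Cells, 500 per well, sat at 37 °C under 5% CO2; DMSO wells set 100%, media-only wells 0%.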
Assay [4] in a line: Quantitative High-Throughput drug screen in 47 multiple myeloma cell lines against the NCATS MIPE library collection: MOLP8_DSMZ cell viability assay (AID 1918977). Also: nearly all actives have a fitted effect of over 45% in size. In outline:
as §2

Assay [5] can be described thus: Quantitative High-Throughput drug screen in 47 multiple myeloma cell lines against the NCATS MIPE library collection: OCIMY1_PLB cell viability assay (AID 1918979). Also: nearly all actives have a fitted effect of over 35% in size. In outline:
as §2

Assay [6] is described as follows: Quantitative High-Throughput drug screen in 47 multiple myeloma cell lines against the NCATS MIPE library collection: MM1S_ATCC cell viability assay (AID 1918980). Also: nearly all actives have a fitted effect of over 45% in size. In a few lines:
as §2

The nature of assay [7]: Quantitative High-Throughput drug screen in 47 multiple myeloma cell lines against the NCATS MIPE library collection: MM1R_ATCC cell viability assay (AID 1918981). Also: nearly all actives have a fitted effect of over 35% in size. In a few lines: as §2
Assay [8] is described as follows: Quantitative High-Throughput drug screen in 47 multiple myeloma cell lines against the NCATS MIPE library collection: KMS28PE_JCRB cell viability assay (AID 1918983). Also: nearly all actives have a fitted effect of over 35% in size. In outline:
as §2

The nature of assay [9]: Quantitative High-Throughput drug screen in 47 multiple myeloma cell lines against the NCATS MIPE library collection: OCIMY7_PLB cell viability assay (AID 1918987). Also: nearly all actives have a fitted effect of over 65% in size. In outline: as §2
Assay [10] in a line: Quantitative High-Throughput drug screen in 47 multiple myeloma cell lines against the NCATS MIPE library collection: OCIMY5_PLB cell viability assay (AID 1918988). Also: nearly all actives have a fitted effect of over 65% in size. In outline:
as §2

Assay [11] is described as follows: Quantitative High-Throughput drug screen in 47 multiple myeloma cell lines against the NCATS MIPE library collection: U266_ATCC cell viability assay (AID 1919864). Also: nearly all actives have a fitted effect of over 35% in size. In outline: as §2
The nature of assay [12]: Quantitative High-Throughput drug screen in 47 multiple myeloma cell lines against the NCATS MIPE library collection: NCIH929_DSMZ cell viability assay (AID 1918978). Also: nearly all actives have a fitted effect of over 35% in size. In outline: as §2
Assay [13] can be described thus: Quantitative High-Throughput drug screen in 47 multiple myeloma cell lines against the NCATS MIPE library collection: LP1_DSMZ cell viability assay (AID 1918982). Also: nearly all actives have a fitted effect of over 35% in size. In a few lines:
as §2

The nature of assay [14]: Quantitative High-Throughput drug screen in 47 multiple myeloma cell lines against the NCATS MIPE library collection: SKMM1_PLB cell viability assay (AID 1919863). Also: nearly all actives have a fitted effect of over 35% in size. To be noted: SKMM1 myeloma viability, CellTiter-Glo ATP, 48 h; viability: stronger effect = lower value. In a few lines: as §2
Assay [15] can be described thus: Quantitative High-Throughput drug screen in 47 multiple myeloma cell lines against the NCATS MIPE library collection: XG6_PLB cell viability assay (AID 1919865). Also: nearly all actives have a fitted effect of over 40% in size. In a few lines:
as §2

Assay [16] in a line: Quantitative High-Throughput drug screen in 47 multiple myeloma cell lines against the NCATS MIPE library collection: KMS20_JCRB cell viability assay (AID 1918973). Also: nearly all actives have a fitted effect of over 45% in size. In outline: (§3)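 Viability readout: CellTiter-Glo luminescence following 5 min room-temperature incubation with reagent. Prior exposure: 48 h, 37C, humidified 5% CO2, 500 cells per well.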
Assay [17] is described as follows: Quantitative High-Throughput drug screen in 47 multiple myeloma cell lines against the NCATS MIPE library collection: KMS21BM_JCRB cell viability assay (AID 1918974). The conditions noted are these: ATP luminescence, 48 h; viability: at 45.8 µM (top of the series). In a few lines: as §3
The nature of assay [18]: Quantitative High-Throughput drug screen in 47 multiple myeloma cell lines against the NCATS MIPE library collection: L363_DSMZ cell viability assay (AID 1918984). Also: nearly all actives have a fitted effect of over 40% in size. In outline:
as §2

Assay [19] can be described thus: Quantitative High-Throughput drug screen in 47 multiple myeloma cell lines against the NCATS MIPE library collection: KMS34_JCRB cell viability assay (AID 1918985). Also: nearly all actives have a fitted effect of over 40% in size. In a few lines:
as §2

Assay [20] in a line: Quantitative High-Throughput drug screen in 47 multiple myeloma cell lines against the NCATS MIPE library collection: OPM1_PLB cell viability assay (AID 1918989). Also: nearly all actives have a fitted effect of over 40% in size. In outline:
as §2

Results filed as inconclusive are left out. A number with no mark means an inactive call. Active and inactive are the calls of the source. Calls follow the shape of the dose curve; as a rule, active = well fitted curve in the direction sought with a large enough effect; inconclusive = small, poorly fitted or top-dose-only effect, or another doubt; inactive = no such curve, though single readings can be large; an effect the other way counts as inactive or inconclusive.

Broadly, the viability is a read-out of living cells in per cent, often relative to untreated cells.
Potency is read from the fitted curve at half-maximal effect.

Consider `CCNC(=O)C[C@@H]1N=C(c2ccc(Cl)cc2)c2cc(OC)ccc2-n2c(C)nnc21`, for which the Potency in assay [1] was 166 nM (active); in [2] it was 93.5 nM (active); in assay [3] it was 209 nM (active); in assay [4] it was 209 nM (active); in assay [5] it was 1050 nM (active); in assay [6], 1050 nM (active). Also, the Potency in [7] is 590 nM (active); in [8], 264 nM (active); in assay [9], 2640 nM (active); in [10] it was 209 nM (active); in assay [11] it was 372 nM (active).

In the case of `CC(O)=C(C#N)C(=O)Nc1cc(Br)ccc1Br`, the Potency in [1] is 5900 nM (active); in assay [2] it was 18700 nM (active); in [3] it was 16600 nM (active); in assay [6], 20900 nM (active); in assay [7] it was 20900 nM (active); in assay [8], 14800 nM (active). Moreover, the Potency in [10] is 1660 nM (active); in assay [14], 20900 nM (active). Moreover, the Potency result in assay [12], in [5], in assay [13] and in assay [15] was “inactive” in each case.

`CN1CCN(c2ccc([N+](=O)[O-])c3no[n+]([O-])c23)CC1`: the Potency was 16600 nM (active) in assay [1]; 8330 nM (active) in [16]; 8330 nM (active) in assay [17]; 20900 nM (active) in assay [3]; 26400 nM (active) in [5]; 23500 nM (active) in assay [6]. In addition, the Potency in assay [7] is 20900 nM (active); in assay [13], 18700 nM (active); in assay [8] it was 18700 nM (active); in [18], 8330 nM (active); in assay [19], 14800 nM (active); in [9], 4180 nM (active). The Potency is 16600 nM (active) in assay [10]; 18700 nM (active) in [20]; 18700 nM (active) in assay [14]; 18700 nM (active) in [11]; 20900 nM (active) in [15].

As for `COc1cc2cc(c1Cl)N(C)C(=O)C[C@H](OC(=O)C(C)C)[C@]1(C)O[C@H]1[C@H](C)[C@@H]1C[C@@](O)(NC(=O)O1)[C@H](OC)C=CC=C(C)C2`, the Potency entry in [1], in [16], in assay [2], in [3], in [4] and in [6] was “inactive” throughout. Further, the Potency entry in assay [7], in assay [13], in [8], in [18], in assay [19] and in assay [9] was “inactive” in each case. Further, the Potency result in assay [10], in assay [11] and in [15] was “inactive” each time.

As to `COCC1(CO)C(=O)C2CCN1CC2` (stereo not drawn), the Potency in [1] was 9350 nM (active); in assay [17] it was 4180 nM (active); in assay [2], 662 nM (active); in [3] it was 5260 nM (active); in assay [4], 590 nM (active); in assay [12], 833 nM (active). Also, the Potency in assay [5] was 2090 nM (active); in assay [6], 264 nM (active); in assay [7], 469 nM (active); in assay [13], 2640 nM (active); in assay [8], 18700 nM (active); in assay [18], 3320 nM (active). For the same molecule, the Potency in assay [19] was 590 nM (active); in assay [9], 469 nM (active); in assay [10], 2640 nM (active); in assay [14], 6620 nM (active); in assay [11], 2960 nM (active); in assay [15], 1660 nM (active).

As for `CC(C)[C@]12O[C@@H]1[C@@H]1O[C@]13[C@]1(O[C@H]1C[C@@H]1C4=C(CC[C@@]13C)C(=O)OC4)[C@H]2O`, the Potency entry in assay [1], in assay [17], in assay [2], in [3], in assay [4] and in [12] was “inactive” in each case. The Potency entry in assay [5], in assay [6], in assay [7], in [13], in assay [8] and in assay [18] was “inactive” each time. Also, the Potency result in assay [19], in assay [9], in [10], in assay [11] and in assay [15] was “inactive” each time. Also, the viability in [14] is -10.1%.

With `CC1=C(O)C(=O)C=C2C1=CC=C1[C@@]2(C)CC[C@@]2(C)[C@@H]3C[C@](C)(C(=O)O)CC[C@]3(C)CC[C@]12C`, the Potency was 1050 nM (active) in assay [1]; 418 nM (active) in assay [2]; 1180 nM (active) in assay [3]; 418 nM (active) in assay [4]; 833 nM (active) in assay [5]; 662 nM (active) in assay [6]. Besides, the Potency was 469 nM (active) in assay [7]; 833 nM (active) in assay [13]; 833 nM (active) in [8]; 662 nM (active) in [18]; 743 nM (active) in [19]; 296 nM (active) in assay [9]. For the same molecule, the Potency was 296 nM (active) in assay [10], 1050 nM (active) in assay [14], 743 nM (active) in assay [11] and 743 nM (active) in [15].

With `O=S(=O)(CC1CS1)c1ccc(Oc2ccccc2)cc1` (stereo not drawn), the Potency in [1] was 3720 nM (active); in assay [2], 26400 nM (active); in [3] it was 16600 nM (active); in assay [4], 16600 nM (active); in assay [6] it was 14800 nM (active); in assay [7], 16600 nM (active). In addition, the Potency in [9] is 5260 nM (active); in [10], 20900 nM (active); in assay [20], 18700 nM (active); in assay [14], 20900 nM (active); in assay [11], 14800 nM (active); in assay [15], 13200 nM (active).

With `NC1CC1c1ccccc1` (stereo not drawn), the Potency entry in [1], in assay [16], in assay [2], in [4], in assay [5] and in [6] was “inactive” throughout. Besides, the Potency entry in assay [13], in assay [9], in [20], in [11] and in assay [15] was “inactive” each time.

For `CCCCCC[C@H]1C(=O)O[C@H](C)[C@H](NC(=O)c2cccc(NC=O)c2O)C(=O)O[C@@H](C)[C@@H]1OC(=O)CC(C)C`, the Potency in assay [1] was 469 nM (active); in [2], 132 nM (active); in assay [3], 148 nM (active); in [4], 235 nM (active); in assay [6] it was 4690 nM (active); in [13], 59 nM (active). The Potency in assay [8] is 372 nM (active); in assay [9], 187 nM (active); in assay [10] it was 66.2 nM (active); in assay [20], 148 nM (active); in [14], 5260 nM (active); in assay [11], 372 nM (active). Moreover, the Potency in assay [15] is 105 nM (active).
